Source: PubChem BioAssay (National Center for Advancing Translational Sciences (NCATS))
ERK EGF block – qHTS Assay for Inhibitors of the ERK Signaling Pathway using a Homogeneous Screening Assay; Stimulation with EGF | HEK293-V1b, EGF-stimulated phospho-ERK AlphaScreen | Potency, µM (highest dose often 11.5 µM), for inactives: top-dose activity change, negative = inhibition, hits mostly inhibitors | actives 0.41% (n = 130,000) | AID 1454, 2008;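 note: potency is the fitted concentration of half-maximal effect; plate controls were stimulated vehicle wells for no effect and unstimulated vehicle basal for full effect; nearly all actives have a fitted effect of over 55% in size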
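Phospho-ERK1/2 measured by AlphaScreen (SureFire) after 5 min 25 nM EGF stimulation of V1b-expressing HEK293 cells preincubated 30 min at 37C with titrated compounds; data scaled to DMSO and EGF controls, Hill-fitted AC50.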
pERK EGF inh – Confirmation Concentration-Response Assay for Inhibitors of the ERK Signaling Pathway using a Homogeneous Screening Assay; Stimulation with EGF; Potency, µM (top dose mostly 57.5 µM), inactives show at the top dose activity change, negative = inhibition, hits mostly inhibitors; actives 60% (n = 60); HEK293 EGF-stimulated ERK phosphorylation, AlphaScreen; shares compounds with ERK EGF block
c-Raf inh – Assay for Inhibitors of the ERK Signaling Pathway using a Homogeneous Screening Assay: c-Raf Inhibition; shares compounds with ERK EGF block; AID 1728, 2009; c-Raf kinase inhibition, homogeneous biochemical assay; activity change, negative = inhibition, % at 76.9 µM; 70 tested, under 10 active
MEK inh – Assay for Inhibitors of the ERK Signaling Pathway using a Homogeneous Screening Assay: MEK Inhibition. shares compounds with ERK EGF block. homogeneous MEK kinase activity assay, ERK pathway. Potency, µM (highest dose often 76.9 µM), without a hit: at the top dose activity change, negative = inhibition, most hits filed as inhibitors. 70 tested, under 10 active
Target sequence (Q02750 whole entry, looked up): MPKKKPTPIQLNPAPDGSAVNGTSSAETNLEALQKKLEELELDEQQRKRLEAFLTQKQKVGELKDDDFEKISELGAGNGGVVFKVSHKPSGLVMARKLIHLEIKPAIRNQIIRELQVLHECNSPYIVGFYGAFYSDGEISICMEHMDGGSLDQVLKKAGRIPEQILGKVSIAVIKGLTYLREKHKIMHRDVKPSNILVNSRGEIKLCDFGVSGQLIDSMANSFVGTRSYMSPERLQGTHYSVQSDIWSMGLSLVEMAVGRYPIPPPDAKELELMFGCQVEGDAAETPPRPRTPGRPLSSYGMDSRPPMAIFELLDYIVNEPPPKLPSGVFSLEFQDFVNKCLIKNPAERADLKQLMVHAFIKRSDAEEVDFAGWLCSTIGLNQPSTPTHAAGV
* marks the source's active call; other numbers are inactive results; ? = inconclusive; . = no result given; [ ] = another dose, or the depositor's remark. The sample as a whole holds a higher share of hits than the screen did. Calls come from the whole dose curve; as a rule, active = well fitted curve in the direction sought with a large enough effect; inconclusive = small, poorly fitted or top-dose-only effect, or another doubt; inactive = no such curve, though single readings can be large; an effect the other way counts as inactive or inconclusive.

SMILES | ERK EGF block | others
COc1ccc(-c2coc3c(O)c(OC)ccc3c2=O)cc1 | 16.2%
COCCNc1nc(C)nc2c1nc(-c1ccccc1)n2CCCN1CCCCC1C (centres undefined) | 12.4%
CO/N=C1\CN(c2nc3c(cc2F)c(=O)c(C(=O)O)cn3C2CC2)CC1CN (centres undefined) | -0.8%
COc1ccc2c(c1)c(C(=O)CN1CCN(Cc3ccccc3)CC1)c(C)n2C | -4.7%[57.5 µM]
Cc1ccc(-c2csc(=Nc3cccnc3)n2CCCN2CCCC2=O)cc1C | -5.2%
O=C(O)c1cccc2c(-c3ccccc3)c(-c3ccccc3)[nH]c12 | 8.3%[57.5 µM]
CCOc1ncnc2c1[nH]c1ccccc12 | -9.1%[57.5 µM]
CNc1cccc2c1C(=O)c1ccccc1C2=O | 10µM* | pERK EGF inh=14.1µM*;c-Raf inh=-8.8;MEK inh=-19.1%
CC1(C)OC(c2ccccc2)=C/C(=C/C=C2C(=O)c3ccccc3C2=O)O1 | ? | pERK EGF inh=?;c-Raf inh=-12.1;MEK inh=-6.6%
O=C1c2ccccc2C(=O)c2c1cccc2N1CCCC1 | 10µM* | pERK EGF inh=15.8µM*;c-Raf inh=?;MEK inh=?
COc1ccc2c(c1)C(=O)[C@H](OC(=O)NCCc1ccc(OC)c(OC)c1)[C@@H](c1ccc(OC)c(Br)c1)O2 | -8.5%
N/C(Cc1ccccc1Sc1ccccc1)=N\O | 6.4%
COC(=O)/C(C#N)=C1/C=Cc2ccccc2N1C | -5.5%
O=C(/C=C/c1ccc2c(c1)OCO2)c1cccs1 | 10.2%
Cc1cnc(C)c(N2CCN(Cc3nc(-c4ccc(C)o4)oc3C)CC2)n1 | -17.3%
COC(=O)N[C@@H](CCc1ccccc1)/C(C(=O)OC)=C(\C)NCc1ccccc1 | 1.4%
COc1ncc2nc(-c3ccc(Cl)cc3)c(=O)n(CCc3ccccc3)c2n1 | 6.0%
c1cncc(CNc2ncnc3ccc(-c4cccnc4)cc23)c1 | 10.9%
CCOc1ccc(/C(O)=C2/C(=O)C(=O)N(c3ncccn3)C2c2ccccc2)cc1 (centres undefined) | . | pERK EGF inh=-5.7%;c-Raf inh=4.2;MEK inh=0.4%
COc1ccc(-c2nc3cnc(N(C)C)nc3n(CCc3ccccc3)c2=O)cc1 | ? | pERK EGF inh=?;c-Raf inh=1.4;MEK inh=-4.1%
Cc1nc2ccc(S(=O)(=O)Nc3ccc(-c4nc5cccnc5s4)cc3)cc2s1 | -11.2%
COc1cc(/C=C2\C(=O)NN(c3ccccc3)C2=O)ccc1OCC(N)=O | -0.1%
O=C(Nc1ccccc1)NN1CC(=O)N(c2ccc(Cl)cc2)CC1=O | -24.1%[57.5 µM]
COc1cc2ncnc(Nc3ccc(F)c(Cl)c3)c2cc1OCCCN1CCOCC1 | . | c-Raf inh=-22.8;MEK inh=3.9%
C=C[C@@]1(C)CC(=O)[C@@]2(O)[C@@]3(C)[C@@H](O)CCC(C)(C)[C@@H]3[C@H](O)[C@H](OC(C)=O)[C@@]2(C)O1 | -5.3% | pERK EGF inh=-9.3%;c-Raf inh=-3.2;MEK inh=-6.7%
SMILES | ERK EGF block | others
CC(C)[C@@H](CC(=O)N[C@@H]1CCNC[C@H]1C(=O)N[C@H](CC(=O)N[C@@H](CCC(=O)O)CC(=O)O)Cc1c[nH]c2ccccc12)NC(=O)C[C@H](Cc1c[nH]c2ccccc12)NC(=O)[C@@H]1CNCC[C@H]1N | -12.1%
COCCCN1C(=O)CS/C1=N\S(=O)(=O)c1ccccc1 | -3.5%[57.5 µM]
O=C(O)CC/C=C\CC[C@H]1[C@@H](N2CCCCC2)[C@@H](O)C[C@@H]1OCc1ccc(-c2ccccc2)cc1 | -3.3%
CCCC(=O)NCCc1c2n(c3ccc(OC)cc13)Cc1ccccc1-2 | 12.1%
Cc1cc(C)cc(NC(=S)NCCSc2ccc(Cl)cc2)c1 | 1.9%
COc1ccc(-c2n(CC(=O)OC3CC(C)CCC3C(C)C)c3ccccc3[n+]2C)cc1 (centres undefined) | 1.78µM* | pERK EGF inh=-12.7%;c-Raf inh=-12.5;MEK inh=-6.6%
N#CC(=C(/N)Sc1ccccc1N)/C(C#N)=C(/N)Sc1ccccc1N | 0.891µM* | c-Raf inh=-2.5
Cc1ccc2ncnc(NCCCCCC(=O)O)c2c1 | -10.2%[57.5 µM]
NC(=O)c1cccnc1Nc1cccc(F)c1 | -4.0%
COC(=O)C/C=C1\c2ccc3c(c2[C@@H](OC)[C@@H]1C)OCO3 | 0.2%
Nc1ncnc2c1nc(Sc1ccc(Cl)cc1)n2[C@H]1O[C@@H]2COP(=O)(O)O[C@H]2[C@@H]1O | 16.5%
N#CC(C#N)=C1C=CC=CN1/C(=C\c1ccco1)C(=O)c1ccc(Cl)cc1 | 10µM* | pERK EGF inh=?;c-Raf inh=-14.6;MEK inh=-18.8%
C=C[C@]1(C)CC(=O)[C@@]2(O)[C@@]3(C)C(O)CCC(C)(C)C3C(O)C(OC(C)=O)[C@@]2(C)O1 (some centres undefined) | ? | pERK EGF inh=-16.1%;c-Raf inh=-3.8;MEK inh=-18.8%
CSc1nc(N)c2ncn([C@@H]3O[C@H](COP(=O)(O)OP(=O)(O)OP(=O)(O)O)[C@H](O)[C@H]3O)c2n1 | -1.4%
